Experimental data reported in article PMC8384837, “Expanding the binding specificity for RNA recognition by a PUF domain”.

Experiments:
Assay in all cases: yeast three-hybrid, YBZ-1, SC-Leu-His + 0.5 mM 3-AT, 4 days
Conditions in all cases: tags: N-Gal4 AD-HA kept; label: inside an RPR1-promoter hybrid RNA with tandem MS2 sites; ssRNA
PUM1 PUF domain R1-RCM = PUM1 PUF domain R1-RCM (Homo sapiens, UniProt Q14671 828-1176, S863R;R864C;Q867M)
How it was run: (§1)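 Sequencing with Illumina followed PCR amplification of the repeat regions from transformants grown four days on SC-Leu (input) or SC-Leu-His + 0.5 mM 3-AT (selection). The transformants were strain YBZ-1 with a LexA–MS2 coat fusion and a HIS3 reporter, carrying Pumilio-1 PUF domain libraries and matching RNA elements. The interaction score is the log change in variant frequency from input to selection, computed in log2 with a pseudocount of 1 for absent variants.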

PUM1 PUF domain R3-EFG = PUM1 PUF domain R3-EFG (Homo sapiens, UniProt Q14671 828-1176, C935E;R936F;Q939G)
How it was run: as §1

PUM1 PUF domain R3-SWL = PUM1 PUF domain R3-SWL (Homo sapiens, UniProt Q14671 828-1176, C935S;R936W;Q939L)
How it was run: as §1

PUM1 PUF domain R8-TYC = PUM1 PUF domain R8-TYC (Homo sapiens, UniProt Q14671 828-1176, N1122T;Q1126C)
How it was run: as §1

PUM1 PUF domain R8-KFG = PUM1 PUF domain R8-KFG (Homo sapiens, UniProt Q14671 828-1176, N1122K;Y1123F;Q1126G)
How it was run: as §1

PUM1 PUF domain R2-KCA = PUM1 PUF domain R2-KCA (Homo sapiens, UniProt Q14671 828-1176, N899K;Y900C;Q903A)
How it was run: as §1

PUM1 PUF domain R2-EWA = PUM1 PUF domain R2-EWA (Homo sapiens, UniProt Q14671 828-1176, N899E;Y900W;Q903A)
How it was run: as §1

PUM1 PUF domain R5-DHK = PUM1 PUF domain R5-DHK (Homo sapiens, UniProt Q14671 828-1176, C1007D;R1008H;Q1011K)
How it was run: as §1

PUM1 PUF domain R5-VYY = PUM1 PUF domain R5-VYY (Homo sapiens, UniProt Q14671 828-1176, C1007V;R1008Y;Q1011Y)
How it was run: as §1

PUM1 PUF domain R6-CWA = molecular target: T1, PUM1 PUF domain R6-CWA (Homo sapiens, UniProt Q14671 828-1176, N1043C;Y1044W;Q1047A)
T1 sequence: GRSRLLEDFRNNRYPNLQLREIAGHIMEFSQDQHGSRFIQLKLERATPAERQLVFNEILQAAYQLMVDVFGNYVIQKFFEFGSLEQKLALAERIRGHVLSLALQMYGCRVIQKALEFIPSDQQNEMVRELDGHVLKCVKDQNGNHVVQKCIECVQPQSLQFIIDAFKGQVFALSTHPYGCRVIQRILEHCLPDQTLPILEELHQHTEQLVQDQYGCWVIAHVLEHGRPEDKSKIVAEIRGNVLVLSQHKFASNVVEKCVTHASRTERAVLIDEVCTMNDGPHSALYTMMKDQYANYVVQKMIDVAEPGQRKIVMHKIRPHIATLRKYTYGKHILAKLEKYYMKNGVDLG
How it was run: as §1

Sequence of PUM1 PUF domain R2-KCA (Q14671 828-1176 N899K/Y900C/Q903A): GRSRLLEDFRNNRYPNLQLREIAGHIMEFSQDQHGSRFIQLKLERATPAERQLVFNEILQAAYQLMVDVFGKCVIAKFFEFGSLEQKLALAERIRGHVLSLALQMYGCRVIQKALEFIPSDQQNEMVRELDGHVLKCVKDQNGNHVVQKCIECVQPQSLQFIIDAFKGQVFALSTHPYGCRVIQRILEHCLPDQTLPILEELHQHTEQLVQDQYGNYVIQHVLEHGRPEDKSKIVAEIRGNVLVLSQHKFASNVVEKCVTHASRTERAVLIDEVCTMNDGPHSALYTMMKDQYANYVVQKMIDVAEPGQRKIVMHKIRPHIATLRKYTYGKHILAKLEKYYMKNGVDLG
Sequence of PUM1 PUF domain R8-TYC (Q14671 828-1176 N1122T/Q1126C): as the sequence (Q14671 828-1176 N899K/Y900C/Q903A) above, with K72N, C73Y, A76Q, N295T, Q299C counted along it

**Q.** With “GGCUAGAACUAGUGGAUCCCCCGGCGCCCGGCGGCUCGAGCCCGGGUAAGUGUAAAUGGUCUGCAUGCCGCCGGGCGCCAUGCCUGCAGGUCGACUCUAGAAAACAUG” as the sequence, how does the binding signal (PUM1 PUF domain R1-RCM) read?
**A.** The binding signal was 0.08 log2 enrichment (interaction score).

**Q.** For “GGCUAGAACUAGUGGAUCCCCCGGCGCCCGGCGGCUCGAGCCCGGGUAAGUGUAAAUCGUCUGCAUGCCGCCGGGCGCCAUGCCUGCAGGUCGACUCUAGAAAACAUG”, which binding signal (PUM1 PUF domain R1-RCM) is on record?
**A.** Its binding signal is 2.75 log2 enrichment (interaction score).

**Q.** What does the source list for “GGCUAGAACUAGUGGAUCCCCCGGCGCCCGGCGGCUCGAGCCCGGGUAAGUGUAAUUAGUCUGCAUGCCGCCGGGCGCCAUGCCUGCAGGUCGACUCUAGAAAACAUG”?
**A.** binding signal (PUM1 PUF domain R3-EFG): 3.8 log2 enrichment (interaction score); binding signal (PUM1 PUF domain R3-SWL): 1.78 log2 enrichment (interaction score)

**Q.** For “GGCUAGAACUAGUGGAUCCCCCGGCGCCCGGCGGCUCGAGCCCGGGUAAGCGUAAAUAGUCUGCAUGCCGCCGGGCGCCAUGCCUGCAGGUCGACUCUAGAAAACAUG”, which binding signal (PUM1 PUF domain R8-TYC) is on record?
**A.** The binding signal was 2.53 log2 enrichment (interaction score).

**Q.** And the binding signal (PUM1 PUF domain R8-KFG)?
**A.** The binding signal was 2.54 log2 enrichment (interaction score).

**Q.** For “GGCUAGAACUAGUGGAUCCCCCGGCGCCCGGCGGCUCGAGCCCGGGUAAGUGUAAAGAGUCUGCAUGCCGCCGGGCGCCAUGCCUGCAGGUCGACUCUAGAAAACAUG”, which binding signal (PUM1 PUF domain R2-KCA) is on record?
**A.** The binding signal was 3.39 log2 enrichment (interaction score).

**Q.** And the binding signal (PUM1 PUF domain R2-EWA)?
**A.** Its binding signal is 2.1 log2 enrichment (interaction score).

**Q.** With “GGCUAGAACUAGUGGAUCCCCCGGCGCCCGGCGGCUCGAGCCCGGGUAAGGGUAAAUAGUCUGCAUGCCGCCGGGCGCCAUGCCUGCAGGUCGACUCUAGAAAACAUG” as the sequence, how does the binding signal (PUM1 PUF domain R8-KFG) read?
**A.** Its binding signal is 4.73 log2 enrichment (interaction score).

**Q.** “GGCUAGAACUAGUGGAUCCCCCGGCGCCCGGCGGCUCGAGCCCGGGUAAGUGUAAAUAGUCUGCAUGCCGCCGGGCGCCAUGCCUGCAGGUCGACUCUAGAAAACAUG” was tested. Which binding signal (PUM1 PUF domain R3-EFG) did it give?
**A.** Its binding signal is 4.8 log2 enrichment (interaction score).

**Q.** And the binding signal (PUM1 PUF domain R5-DHK)?
**A.** The binding signal was 2.94 log2 enrichment (interaction score).

**Q.** And the binding signal (PUM1 PUF domain R5-VYY)?
**A.** The binding signal was 2.98 log2 enrichment (interaction score).

**Q.** And the binding signal (PUM1 PUF domain R3-SWL)?
**A.** The binding signal was 3.24 log2 enrichment (interaction score).

**Q.** And the binding signal (PUM1 PUF domain R6-CWA)?
**A.** Its binding signal is 4.17 log2 enrichment (interaction score).

**Q.** What about the binding signal (PUM1 PUF domain R8-KFG) of the same sequence?
**A.** The binding signal was 6.69 log2 enrichment (interaction score).

**Q.** How did the binding signal (PUM1 PUF domain R2-EWA) turn out when “GGCUAGAACUAGUGGAUCCCCCGGCGCCCGGCGGCUCGAGCCCGGGUAAGUGUAAAAAGUCUGCAUGCCGCCGGGCGCCAUGCCUGCAGGUCGACUCUAGAAAACAUG” was run?
**A.** Its binding signal is 5.74 log2 enrichment (interaction score).

**Q.** Which binding signal (PUM1 PUF domain R3-EFG) does the source give for “GGCUAGAACUAGUGGAUCCCCCGGCGCCCGGCGGCUCGAGCCCGGGUAAGUGUAACUAGUCUGCAUGCCGCCGGGCGCCAUGCCUGCAGGUCGACUCUAGAAAACAUG” here?
**A.** The binding signal was 2.94 log2 enrichment (interaction score).

**Q.** “GGCUAGAACUAGUGGAUCCCCCGGCGCCCGGCGGCUCGAGCCCGGGUAAGUGUAAGUAGUCUGCAUGCCGCCGGGCGCCAUGCCUGCAGGUCGACUCUAGAAAACAUG” was tested. Which binding signal (PUM1 PUF domain R3-EFG) did it give?
**A.** Its binding signal is 4.12 log2 enrichment (interaction score).
